For 40 compounds, outcome and activation results are on record in PubChem BioAssay (Tox21).

Results filed as inconclusive are left out. Values without a mark were called inactive. Active and inactive are the calls of the source. Calls follow the shape of the full dose curve.
% is scaled to controls: 0 for no effect and ±100 for the full control effect.

Vitamin D3 receptor (Homo sapiens), sequence (P11473 whole entry, looked up): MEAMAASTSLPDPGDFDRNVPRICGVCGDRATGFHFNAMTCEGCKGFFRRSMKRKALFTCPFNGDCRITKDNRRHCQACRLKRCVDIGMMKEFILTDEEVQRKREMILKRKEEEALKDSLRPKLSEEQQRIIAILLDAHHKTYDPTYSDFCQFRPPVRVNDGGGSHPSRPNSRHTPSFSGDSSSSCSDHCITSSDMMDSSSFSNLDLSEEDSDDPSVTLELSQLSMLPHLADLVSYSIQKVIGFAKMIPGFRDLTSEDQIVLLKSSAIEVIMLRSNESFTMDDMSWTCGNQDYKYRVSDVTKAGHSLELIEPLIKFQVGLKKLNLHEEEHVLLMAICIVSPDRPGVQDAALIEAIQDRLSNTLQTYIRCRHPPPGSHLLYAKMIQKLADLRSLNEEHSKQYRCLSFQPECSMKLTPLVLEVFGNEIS

This assay addresses Vitamin D3 receptor (Homo sapiens) (UniProt P11473). In words: qHTS assay to identify small molecule agonists of the vitamin D receptor (VDR) signaling pathway (AID 743222). The note with it: HEK293T VDR-UAS-bla, beta-lactamase FRET ratio, 16 h; series mostly up to 63.5 µM. The text has this: National Center for Advancing Translational Sciences [NCATS]
NIH Chemical Genomics Center [NCGC]
U.S. Environmental Protection Agency [EPA]
National Institutes of Environmental Health Sciences [NIEHS]
National Toxicology Program [NTP]
U.S. Food and Drug Administration [FDA]
The vitamin D receptor (VDR), a member of nuclear hormone receptor superfamily, plays a critical role in calcium homeostasis and bone metabolism. It is also involved in cell differentiation and growth, and thrombogenicity.
Tox21 Assay Protocol Summary:
VDR-bla cells were dispensed at 2,000 cells/6 uL/well into black wall/clear-bottom 1536-well plates using a Multidrop Combi (Thermo Fisher Scientific, Waltham, MA) dispenser. After the assay plates were incubated at a 37C and 5% CO2 for 4 h, 23 nL of compounds dissolved in DMSO, positive controls or DMSO only was transferred to the assay plate by a Pintool station (Kalypsys, San Diego, CA). The plates were incubated at 37C and 5% CO2 for 16 h. After 1 uL of LiveBLAzerTM B/G FRET substrate was added using a Bioraptr Flying Reagent Dispenser (FRD) workstation (Beckman Coulter, Indianapolis, IN, USA), the plates were incubated at room temperature for 2 h, and fluorescence intensity was measured by an Envision plate reader (PerkinElmer, Shelton, CT).
For the compound `CC(C)(CC(=O)O)C(=O)O`, the outcome was inactive.
Still for that read-out and setting: for `O=C1CCCN1C1CCCCC1` the value was “inactive”.
Take `O=S(O)CO`: the outcome was inactive.
Take `C=C(C)C(=O)OCCCCCCCC(C)C`: the outcome was inactive.
Consider `O=Cc1cccc([N+](=O)[O-])c1`, for which the outcome was inactive.
On the same count and under the same terms, the value for `O=c1cc(-c2ccccc2)oc2ccccc12` was “inactive”.
Consider `Cc1cccc(C)c1NC(=O)C(C)N` (stereo not given), for which the result was inactive.
On to `O=C1CCCCCCCCCCCN1`, for which the outcome was inactive.
Same read-out and setting: for `Cc1c(O)cccc1O` the value was “inactive”.
Turning to `COc1ccc(CCN(C)CCCC(C#N)(c2cc(OC)c(OC)c(OC)c2)C(C)C)cc1OC` (stereo not given), the result was inactive.
Consider `CCOC(=O)Nc1ccc(NCc2ccc(F)cc2)nc1N`, for which the outcome was inactive.
Regarding `C[C@H](NC(CCc1ccccc1)C(=O)O)C(=O)N1CCC[C@H]1C(=O)O` (stereo not given in full), the outcome was inactive.
With `Nc1ccc(S(=O)(=O)Nc2ccnn2-c2ccccc2)cc1`, the outcome was inactive.
On to `CCC=O`, for which the outcome was inactive.
Take `Cn1c(N)c(N=O)c(=O)n(C)c1=O`: the result was inactive.
In the case of `CCn1nc(C(=O)O)c(=O)c2cc3c(cc21)OCO3`, the result was inactive.
Turning to `CC(C)NCCCC1(C(N)=O)c2ccccc2-c2ccccc21`, the result was inactive.
The same measure, in the same setting: for `COC(C)(C)CCCC(C)CC=O` (stereo not given) the value was “inactive”.
With `CC(=O)OCC(=O)[C@@]1(O)CCC2C3CCC4=CC(=O)CC[C@]4(C)C3[C@@H](O)C[C@@]21C` (stereo not given in full), the outcome was inactive.
`COC(=O)NN`: the outcome was inactive.
`C=COCC1CCC(CO)CC1` (stereo not given): the result was inactive.
Take `O=C(O)CN(CCOCCOCCN(CC(=O)O)CC(=O)O)CC(=O)O`: the activation was 6.34% [at 0.554 µM].
Consider `CN1N=C(C(N)=O)CCC1=O`, for which the outcome was inactive.
For the compound `CCN(Cc1ccncc1)C(=O)C(CO)c1ccccc1` (stereo not given), the outcome was inactive.
In the case of `C[N+](C)(C)CC(O)CC(=O)[O-]` (stereo not given), the outcome was inactive.
Same read-out and setting: the value for `COC(=O)C1=C(C)NC(C)=C(C(=O)OC)C1c1ccccc1[N+](=O)[O-]` was “inactive”; that for `O=C(O)CCCc1ccccc1` was “inactive”; that for `CC(C)OC(=O)c1ccccc1` was “inactive”.
Still for that read-out and setting: for `Cc1cnc(NS(=O)(=O)c2ccc(N)cc2)nc1` the value was “inactive”.
Regarding `COc1ccc2c(c1)c(CC(=O)OCC(=O)O)c(C)n2C(=O)c1ccc(Cl)cc1`, the outcome was inactive.
Still for that read-out and setting: the value for `CCOC(=O)CC(C)=O` was “inactive”; that for `N=C(N)c1ccc(OCCCOc2ccc(C(=N)N)cc2)cc1` was “inactive”; that for `Cc1ccc(C#N)cc1` was “inactive”.
As to `CC(C)(O)C(=O)c1ccccc1`, the result was inactive.
As for `COC(=O)c1ccc(C)cc1C1=NC(C)(C(C)C)C(=O)N1` (stereo not given), the result was inactive.
Same read-out and setting: the value for `C/C=C(\C)C#N` was “inactive”; that for `CN(C)CCCNCCCN(C)C` was “inactive”; that for `CC1(C)CO[C@@H](CC(=O)O)CN1` was “inactive”.
`CC(C)c1cc2c(cc1S(=O)(=O)O)[C@@]1(C)CCC[C@@](C)(C(=O)O)[C@@H]1CC2`: the result was inactive.
As for `CCC(C)C1CCCCC1=O` (stereo not given), the result was inactive.
